Several values for one entry are separate records, joined by “and”; a condition that tells them apart may be missing. Equal entries are not always repeated. Results filed as inconclusive are left out. The source holds several records for some structures; these can differ, active in one and inactive in another. Activity calls are given as the source filed them. Rule for the calls: active = hit-call score of the fitted dose curve at least 0.9, where 1 is the maximum; inconclusive = response in the unintended direction; inactive = score below 0.9.
target: Peroxisome proliferator-activated receptor gamma (Homo sapiens) (UniProt P37231); assay: NVS_NR_hPPARg: NovaScreen (NVS) Nuclear Receptor Binding Assay for human Peroxisome Proliferator-activated Receptor gamma (PPARg) (AID 2283370)
Sequence (P37231 whole entry, looked up): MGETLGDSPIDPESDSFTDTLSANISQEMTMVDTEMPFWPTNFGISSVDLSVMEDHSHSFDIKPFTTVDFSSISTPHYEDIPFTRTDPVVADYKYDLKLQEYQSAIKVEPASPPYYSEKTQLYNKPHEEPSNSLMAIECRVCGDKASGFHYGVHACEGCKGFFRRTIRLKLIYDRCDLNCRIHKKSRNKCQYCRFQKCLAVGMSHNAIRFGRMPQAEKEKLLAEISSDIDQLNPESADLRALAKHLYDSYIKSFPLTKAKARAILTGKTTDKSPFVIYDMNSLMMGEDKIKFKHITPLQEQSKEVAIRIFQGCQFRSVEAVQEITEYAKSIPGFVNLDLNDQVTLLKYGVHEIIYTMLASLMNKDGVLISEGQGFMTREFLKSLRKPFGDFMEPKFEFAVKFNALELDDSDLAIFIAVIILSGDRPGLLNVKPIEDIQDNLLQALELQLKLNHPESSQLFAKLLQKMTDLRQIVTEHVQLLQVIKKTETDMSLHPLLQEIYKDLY
Procedure, shortened: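 Cell-free binding to extracted PPARg protein, read by fluorescence polarization 2 h after dosing; loss of signal relative to DMSO baseline marks displacement. Primary screen in duplicate at 25 uM, actives retested in concentration series.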

Structure (SMILES)	outcome	AC50
CCCCCCCCCCCC(=O)O	inactive	–
CCC(C)c1ccccc1O (stereo unspecified)	inactive	–
CCCCCCCCCCCC	inactive	0.401 µM (active)
C=CC(C)(CCC=C(C)C)OC(C)=O (stereo unspecified)	inactive	–
CC(O)COc1ccccc1 (stereo unspecified)	inactive	–
CC(C)[C@@H]1CC[C@@H](C)C[C@H]1O	inactive	–
CCCCc1ccc2ccccc2c1S(=O)(=O)O	inactive	–
CCCCCCCCCC=CCC1CC(=O)OC1=O (stereo unspecified)	–	25 µM (active)
Cc1cc(C(=C2C=CC(=Nc3ccc(S(=O)(=O)O)cc3)C=C2)c2ccc(Nc3ccc(S(=O)(=O)O)cc3)cc2)cc(S(=O)(=O)O)c1N	inactive	–
CCCCCCCCCCCCOC(=O)c1cc(O)c(O)c(O)c1	inactive	–

test system: rat Norepinephrine Transporter (NET), gene 83511; assay: NVS_TR_rNET: NovaScreen (NVS) Transporter Assay for rat Norepinephrine Transporter (NET) (AID 2283373)
Procedure, shortened: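 Rat forebrain membranes; radioligand binding measured by filter-based scintillation counting 1 hour after dosing. Loss of specific binding versus DMSO baseline scored; primary screen in duplicate at 25 uM, actives followed up in concentration series.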

Structure (SMILES)	outcome	AC50
N=C(N)c1ccc(OCCCCCOc2ccc(C(=N)N)cc2)cc1	inactive	–
O=C(CCCN1CCC(O)(c2ccc(Cl)cc2)CC1)c1ccc(F)cc1	inactive	–
CN(C)CCOC(c1ccccc1)c1ccccc1	–	2.98 µM (active)

target: human Dopamine Transporter (DAT), SLC6A3 (gene 6531) (UniProt Q01959); assay: NVS_TR_hDAT: NovaScreen (NVS) Transporter Assay for human Dopamine Transporter (DAT) (AID 2283374);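 note: activity means loss of bound radioligand signal relative to DMSO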
Sequence (Q01959 whole entry, looked up): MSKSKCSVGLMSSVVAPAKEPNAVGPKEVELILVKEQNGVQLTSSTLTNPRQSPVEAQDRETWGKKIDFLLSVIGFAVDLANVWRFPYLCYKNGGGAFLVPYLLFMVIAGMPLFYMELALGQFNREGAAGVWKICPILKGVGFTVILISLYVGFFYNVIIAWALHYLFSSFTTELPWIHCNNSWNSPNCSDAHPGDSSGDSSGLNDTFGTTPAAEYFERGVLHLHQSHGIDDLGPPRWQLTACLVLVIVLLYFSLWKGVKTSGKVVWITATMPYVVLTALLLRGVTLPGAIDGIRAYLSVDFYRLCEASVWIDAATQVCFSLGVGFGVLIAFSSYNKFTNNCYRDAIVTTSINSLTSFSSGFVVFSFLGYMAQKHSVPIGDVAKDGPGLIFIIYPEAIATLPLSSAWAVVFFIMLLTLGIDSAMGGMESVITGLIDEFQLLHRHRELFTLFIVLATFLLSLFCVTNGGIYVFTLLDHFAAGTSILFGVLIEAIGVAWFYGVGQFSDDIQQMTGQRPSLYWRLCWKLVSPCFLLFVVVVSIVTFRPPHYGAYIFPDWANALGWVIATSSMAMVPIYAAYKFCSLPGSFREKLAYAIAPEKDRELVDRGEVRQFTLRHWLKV
Procedure, shortened: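 Cell-free radioligand binding to extracted human DAT protein, read 1 h after dosing by filter-based scintillation counting. Loss of specific binding scored against DMSO baseline; primary screen in duplicate at 25 uM, actives then run in concentration series.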

Structure (SMILES)	AC50	outcome
Oc1cccc2c(O)cccc12	25 µM (active)	–
CN(C)c1ccc(C(=C2C=CC(=[N+](C)C)C=C2)c2ccccc2)cc1	6.41 µM (active) and 3.13 µM (active)	–
CCOC(OCC)C(=O)c1ccccc1	7 µM (active)	–
N=C(N)c1ccc(OCCCCCOc2ccc(C(=N)N)cc2)cc1	4.11 µM (active)	–
CCCCN(C)C	–	inactive
O=C(c1ccccc1)c1ccccc1	–	inactive
CN(Cc1cnc2nc(N)nc(N)c2n1)c1ccc(C(=O)N[C@@H](CCC(=O)O)C(=O)O)cc1	6.69 µM (active)	–
NC(=NCCCCCCN=C(N)/N=C(\N)Nc1ccc(Cl)cc1)/N=C(\N)Nc1ccc(Cl)cc1	0.458 µM (active)	–
C[C@]12CC[C@@H]3c4ccc(O)cc4CC[C@H]3[C@@H]1C[C@@H](O)[C@@H]2O	15.4 µM (active)	–
Clc1ccc(Nc2nnc(Cc3ccncc3)c3ccccc23)cc1	0.987 µM (active)	–
CCCCCCCCCCCCCCCCCC[N+](C)(C)Cc1ccccc1	–	inactive
CCCCCc1ccc(O)cc1	6.09 µM (active)	–

target: rat Serotonin Transporter (SERT), Slc6a4 (gene 25553) (UniProt P31652); assay: NVS_TR_rSERT: NovaScreen (NVS) Transporter Assay for rat Serotonin Transporter (SERT) (AID 2283375)
Sequence (P31652 whole entry, looked up): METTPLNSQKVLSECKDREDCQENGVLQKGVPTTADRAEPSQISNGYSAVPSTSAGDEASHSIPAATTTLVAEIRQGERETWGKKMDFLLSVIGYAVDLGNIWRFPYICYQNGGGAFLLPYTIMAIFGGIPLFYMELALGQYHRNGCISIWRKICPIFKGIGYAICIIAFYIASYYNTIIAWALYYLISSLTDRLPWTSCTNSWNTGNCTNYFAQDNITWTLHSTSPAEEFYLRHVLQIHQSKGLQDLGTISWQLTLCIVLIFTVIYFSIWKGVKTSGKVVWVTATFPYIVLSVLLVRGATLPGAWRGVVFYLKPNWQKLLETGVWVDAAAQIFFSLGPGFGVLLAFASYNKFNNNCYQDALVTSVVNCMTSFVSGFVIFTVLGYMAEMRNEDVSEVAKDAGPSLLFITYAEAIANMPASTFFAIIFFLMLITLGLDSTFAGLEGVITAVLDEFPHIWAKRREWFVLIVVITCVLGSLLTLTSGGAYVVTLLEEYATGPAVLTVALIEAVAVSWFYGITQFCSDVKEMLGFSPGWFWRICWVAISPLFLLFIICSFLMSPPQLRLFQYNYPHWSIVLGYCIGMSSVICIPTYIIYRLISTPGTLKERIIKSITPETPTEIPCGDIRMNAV
Procedure, shortened: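 Rat forebrain membranes were incubated with test chemical for 1 hour; radioligand binding to SERT was measured by filter-based scintillation counting. Primary screen ran in duplicate at 25 uM, with actives followed up in concentration series; DMSO served as negative control.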

Structure (SMILES)	AC50	outcome
O=C1OC2(c3ccccc31)c1cc(I)c(O)c(I)c1Oc1c2cc(I)c(O)c1I	0.953 µM (active)	–
NC(=NCCCCCCN=C(N)/N=C(\N)Nc1ccc(Cl)cc1)/N=C(\N)Nc1ccc(Cl)cc1	0.322 µM (active)	–
Clc1ccc(Nc2nnc(Cc3ccncc3)c3ccccc23)cc1	–	inactive
CN(C)CCOC(c1ccccc1)c1ccccc1	12.6 µM (active)	–
CCCCCCCCCCCCCCCCCC[N+](C)(C)Cc1ccccc1	7.73 µM (active)	–
